Data from the supplement of paper PMC12636033.
± gives the standard deviation of the averaged measurements. Whole data set: some 33,000 sequences, median “E-score (rank enrichment, -0.5 to 0.5)” near -0.0028, cut for the highest 2% near 0.23. The full list was thinned out, with the highest values kept by preference.

system: 2Sb-muMax20 (muMax20 with two 1,3-bis(methyl)benzene Cys staples, A13C/A17C and Q88C/A92C, C-terminal Lys); assay: PBM 8-mer E-score (E-score (rank enrichment, -0.5 to 0.5)); higher = stronger preferential binding
Experimental: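 Protein binding microarray (universal PBM chip covering all 10-mers in fixed probe flanks) with chemically synthesized human Max(13-93) bHLH-LZ analogs (not full-length Max) bearing noncanonical residues (hArg, Tha, Aib, Nle at 65) and aromatic Cys staples. Read-out per 8-mer (and its reverse complement): E-score (rank-based enrichment, -0.5 to 0.5) and Z-score of median probe intensity.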

| Sequence | PBM 8-mer E-score |
| --- | --- |
| CCAGTGGC | -0.0927 ± 0.044 |
| AGCAGGCT | -0.169 ± 0.016 |
| ATACGTGA | 0.0108 ± 0.014 |
| GACCCACA | 0.0373 ± 0.043 |
| ATACATTG | 0.17 ± 0.021 |
| TCTTTCAA | 0.0646 ± 0.0097 |
| ACAGAAAC | 0.126 ± 0.0055 |
| CAATAATA | 0.233 ± 0.066 |
| AACAAAAA | 0.0552 ± 0.028 |
| CTGGGGGC | -0.289 ± 0.044 |
| AAAAAACC | 0.143 ± 0.026 |
| AATTACCA | 0.217 ± 0.039 |
| ATTATATA | 0.185 ± 0.047 |
| AAAAGGCA | 0.0454 ± 0.064 |
| ATCAATTA | 0.27 ± 0.01 |
| AGAAATAC | 0.0203 ± 0.03 |
| GTACTAAA | 0.0714 ± 0.032 |
| GTCGATTA | -0.0254 ± 0.015 |
| ACGTGGAT | 0.207 ± 0.043 |
| AGGAACTG | -0.188 ± 0.049 |
| ATGAATTC | 0.133 ± 0.015 |
| AACGCCGT | -0.116 ± 0.032 |

| Sequence | PBM 8-mer E-score |
| --- | --- |
| TAGCCCAA | 0.0876 ± 0.027 |
| GATAACTA | 0.237 ± 0.0032 |
| GTGCGCAC | 0.157 ± 0.1 |
| ATATGCCA | 0.305 ± 0.06 |
| GTGTATTA | 0.244 ± 0.061 |
| CGCCACAC | -0.107 ± 0.0099 |
| CGCGTCGC | -0.0885 ± 0.02 |
| ATATAACA | 0.126 ± 0.0091 |
| AAGATACT | 0.151 ± 0.031 |
| AAGGTCCT | -0.112 ± 0.078 |
| CCTCCCGA | -0.19 ± 0.041 |
| AAATAACG | 0.273 ± 0.017 |
| CTAAGTAC | 0.0248 ± 0.0083 |
| CCCCCATA | 0.0403 ± 0.02 |
| ATAAATAA | 0.111 ± 0.012 |
| AACGTGGA | 0.0893 ± 0.031 |
| CGTGTTCC | -0.101 ± 0.093 |
| CGCAGACG | -0.0875 ± 0.1 |
| AGAAGATG | -0.0449 ± 0.09 |
| GGACAGAC | -0.211 ± 0.04 |
| CATATATG | 0.305 ± 0.007 |
| AAACCTAC | 0.279 ± 0.06 |

| Sequence | PBM 8-mer E-score |
| --- | --- |
| AACTGTGA | -0.0892 ± 0.026 |
| ATATGGGG | 0.255 ± 0.0087 |
| CAAAGGAA | 0.047 ± 0.054 |
| AATGCGCT | 0.0765 ± 0.063 |
| AAACACGT | 0.238 ± 0.0029 |
| ATCATAAA | 0.000625 ± 0.011 |
| CATGCATC | 0.0655 ± 0.044 |
| TTATGAAA | -0.0227 ± 0.036 |
| ATGAGGGG | 0.267 ± 0.0094 |
| CTATTTAA | -0.0132 ± 0.0071 |
| TATAGCGA | 0.0513 ± 0.037 |
| CTAATAGA | 0.12 ± 0.054 |
| ATGGGGGA | 0.071 ± 0.032 |
| AATATCCG | -0.0514 ± 0.051 |
| GACTTCAC | -0.0215 ± 0.052 |
| TCATCAAA | -0.124 ± 0.034 |
| ACTGTATA | 0.236 ± 0.042 |
| AGTATATC | 0.106 ± 0.013 |
| GAGCAACC | -0.0186 ± 0.037 |
| CAACCCCG | -0.0958 ± 0.017 |
| ACCCCTTC | 0.328 ± 0.018 |
| AGTATAAT | 0.24 ± 0.091 |

| Sequence | PBM 8-mer E-score |
| --- | --- |
| CTGGACAC | -0.2589 ± 0.0024 |
| ACCCCAGC | 0.162 ± 0.054 |
| ACCCCACC | 0.22 ± 0.074 |
| CACATTGG | -0.033 ± 0.038 |
| CGCGGGGA | 0.0556 ± 0.023 |
| GGTGGGTA | 0.282 ± 0.063 |
| ATAGTTAG | 0.136 ± 0.038 |
| CATATGGC | 0.142 ± 0.035 |
| GGCCGGCC | -0.285 ± 0.0086 |
| ATCGTTAG | -0.0184 ± 0.067 |
| AAATACAC | 0.145 ± 0.033 |
| AATTGGAA | 0.00538 ± 0.0076 |
| AAGTTTAT | 0.263 ± 0.011 |
| ACAGCAAT | 0.0979 ± 0.018 |
| TAAATTCA | 0.111 ± 0.075 |
| GCTAATTA | 0.235 ± 0.039 |
| AGATCCAG | -0.0734 ± 0.013 |
| CCCCCACA | -0.26 ± 0.052 |
| CCTAAACC | 0.0137 ± 0.051 |
| ACCTTTCC | 0.0327 ± 0.034 |
| CCTGCGAA | -0.0794 ± 0.0094 |
| GGCCAAAC | -0.0918 ± 0.032 |

| Sequence | PBM 8-mer E-score |
| --- | --- |
| AGATGTAT | 0.181 ± 0.031 |
| CCTCATTA | 0.251 ± 0.052 |
| TTCCTCAA | -0.0714 ± 0.003 |
| CAATAATG | 0.0644 ± 0.019 |
| CAGAGGCG | -0.0537 ± 0.004 |
| GTACAACA | 0.159 ± 0.0065 |
| AAACCCCC | -0.275 ± 0.038 |
| CCTCTAAC | -0.122 ± 0.012 |
| ATGGGGCG | 0.305 ± 0.011 |
| AACATGTC | 0.11 ± 0.051 |
| ATGAACTC | -0.04627 ± 0.0002 |
| ACTTTGCG | 0.0825 ± 0.063 |
| GCTCCGTA | -0.181 ± 0.026 |
| AAGCAACT | 0.00018 ± 0.012 |
| ATATATAT | 0.00253 ± 0.052 |
| ACCGCATA | 0.0507 ± 0.032 |
| TAAGTTCA | -0.0564 ± 0.0074 |
| TAGCAATA | -0.02 ± 0.012 |
| TTATTGAA | 0.3 ± 0.015 |
| CTACAAAA | 0.0645 ± 0.037 |
| CGTTATAA | 0.129 ± 0.021 |
